Structures can show the parent of a compound that is named as a salt.

In this experiment the test system is 786-O. The experiment is described as follows: Euclidean distance of Cell Painting phenotypic profile (signed KS, 77 features) to DMSO centroid (dimensionless distance); 5 or 10 uM (library dependent); higher = stronger phenotypic change vs DMSO (phenoactivity). The note with it: 48 h. Summed up:
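Phenoactivity is computed as Euclidean distance to the median vehicle profile. The profiles, drawn from 77 Harmony features scored as signed Kolmogorov-Smirnov statistics versus same-plate vehicle wells, were corrected for plate position, correlation-weighted and replicate-averaged at the top dose. Stained cells were imaged confocally at 20X (9 fields/well) after 48 h with library compounds at 10 or 5 uM, 0.1% DMSO final, in five cancer lines and a healthy fibroblast line.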
`Cc1cc(Nc2nc(N[C@@H](C)c3ccc(F)cc3)c(C#N)cc2F)n[nH]1` came in with an Euclidean distance of 3.5. In turn, `CC1(C)S[C@@H]2[C@H](NC(=O)[C@H](N)c3ccc(O)cc3)C(=O)N2[C@H]1C(=O)O` [Amoxicillin Sodium] registered an Euclidean distance of 1.03. To `CONC(=O)Nc1ccc(-c2sc3c(c2CN(C)C)c(=O)n(-c2ccc(OC)nn2)c(=O)n3Cc2c(F)cccc2F)cc1` [Relugolix] belongs 1.06; to `CCCCCCCCN=C(N)NC(N)=NCc1ccc(Cl)c(Cl)c1` [Olanexidine Hydrochloride semihydrate], 5.91; to `N[C@@H](CC(=O)O)C(=O)O` [L-aspartic Acid], 1.2. Then `O=C(c1ccc(F)c(F)c1Nc1ccc(I)cc1F)N1CC(O)([C@@H]2CCCCN2)C1` [Cobimetinib (GDC-0973. RG7420)], with 2.92; and `CN(C)CCN1C(=O)c2cccc3cc(N)cc(c23)C1=O` [Amonafide], with 3.45. The compound `Nc1nc(NC2CC2)c2ncn([C@H]3C=C[C@@H](CO)C3)c2n1` [Abacavir sulfate] had an Euclidean distance of 1.09. For `CC(C)(C)NCC(O)c1ccc(O)c(CO)c1` (configuration not stated) [Salbutamol Sulfate], the Euclidean distance stood at 1.57.

As for `CCOc1cc(N)c([N+](=O)[O-])cc1C(=O)NC1CCN(CC2CC=CCC2)CC1` (configuration not stated) [Cinitapride Hydrogen Tartrate], the Euclidean distance came out at 1.33. To `CN1CCC(=C2c3ccccc3CCc3cccnc32)CC1` [Azatadine dimaleate] belongs 1.51; to `O=C1c2ccc(Nc3ccc(F)cc3F)cc2CCc2ccc(OC[C@H](O)CO)cc21` [Skepinone-L], 1.06.

Consider `CCc1nc(C(N)=O)c(Nc2ccc(N3CCC(N4CCN(C)CC4)CC3)c(OC)c2)nc1NC1CCOCC1` [Gilteritinib (ASP2215)], for which the Euclidean distance was determined as 2.93. To `O=C(O)c1cc(=O)c2ccccc2o1` [Chromocarb] belongs 1.02; to `CCCCCCCCCCCCCCCCCCOCC(O)CO` (configuration not stated) [Batyl alcohol], 0.871; to `CC(C)c1nc(CN(C)C(=O)N[C@H](C(=O)N[C@@H](Cc2ccccc2)C[C@H](O)[C@H](Cc2ccccc2)NC(=O)OCc2cncs2)C(C)C)cs1` [Ritonavir], 1.49. On to `CSc1nc2cc(Cl)c(Oc3cccc(Cl)c3Cl)cc2[nH]1` [Triclabendazole], for which the Euclidean distance is 1.55. To `CCNC(=O)[C@@H]1CCCN1C(=O)[C@H](CCCNC(=N)N)NC(=O)[C@H](CC(C)C)NC(=O)[C@@H](CC(C)C)NC(=O)[C@H](Cc1ccc(O)cc1)NC(=O)[C@H](CO)NC(=O)[C@H](Cc1c[nH]c2ccccc12)NC(=O)[C@H](Cc1c[nH]cn1)NC(=O)[C@@H]1CCC(=O)N1` [Leuprolide Acetate] belongs 0.73; to `CC(=O)Oc1ccc(C(c2ccc(OC(C)=O)cc2)c2ccccn2)cc1` [Bisacodyl], 1.2. To `O=C(CCc1ccc(O)cc1)c1c(O)cc(O)cc1O` [Phloretin] belongs 0.62.

In turn, `CC1(C)S[C@@H]2[C@H](NC(=O)[C@H](N)c3ccccc3)C(=O)N2[C@H]1C(=O)O` [Ampicillin Trihydrate] yielded an Euclidean distance of 1.3.

Take `OC(CCN1CCCC1)(c1ccccc1)C1CCCCC1` (configuration not stated) [Procyclidine HCl]: the Euclidean distance stood at 0.828.

Regarding `CCN1C(=O)NC(c2ccccc2)C1=O` (configuration not stated) [Ethotoin], the Euclidean distance turned out to be 0.868. To `NCCCCCNCC12CC3CC(CC(C3)C1)C2` [IEM 1754 dihydrobroMide] belongs 0.936; to `CCN(CC)CC(=O)Nc1c(C)cccc1C` [Lidocaine hydrochloride], 0.709. Then `O=C1c2c(O)cccc2Cc2cccc(O)c21` [Dithranol], with 2.26; and `Cc1ccc(/C(=C\CN2CCCC2)c2cccc(/C=C/C(=O)O)n2)cc1` [Acrivastine], with 1.08; and `C=C(C)[C@@H]1CC[C@]2(CO)CC[C@]3(C)[C@H](CC[C@@H]4[C@@]5(C)CC[C@H](O)C(C)(C)[C@@H]5CC[C@]43C)[C@@H]12` [Betulin], with 1.24. To `COc1ccc2[nH]cc(CCNC(C)=O)c2c1` [Melatonin] belongs 0.969. Consider `CO/N=C(\C(=O)N[C@@H]1C(=O)N2C(C(=O)OCOC(=O)C(C)(C)C)=C(/C=C\c3scnc3C)CS[C@H]12)c1csc(N)n1` [Cefditoren Pivoxil], for which the Euclidean distance turned out to be 1.06. Compound `N=C(N)c1ccc(N=NNc2ccc(C(=N)N)cc2)cc1` [Diminazene Aceturate] yielded an Euclidean distance of 1.25. Then `CN[C@H](CC(C)C)C(=O)N[C@H]1C(=O)N[C@@H](CC(N)=O)C(=O)N[C@H]2C(=O)N[C@H]3C(=O)N[C@H](C(=O)N[C@H](C(=O)O)c4cc(O)cc(O)c4-c4cc3ccc4O)[C@H](O)c3ccc(c(Cl)c3)Oc3cc2cc(c3O[C@@H]2O[C@H](CO)[C@@H](O)[C@H](O)[C@H]2O[C@H]2C[C@](C)(N)[C@H](O)[C@H](C)O2)Oc2ccc(cc2Cl)[C@H]1O` [Vancomycin HCl], with 0.545.

These data come from the supplement of paper PMC10127200.
